For some assays here: Potency and affinity values are given separately. The source made the active and inactive calls.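 Rule for the calls, unless noted: active = signal rise over 3 SD above mean of control wells given weak agonist, in both repeats and first screen; inactive = the rest.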
Assays:
[1] = test system: TRPC4 beta (transient receptor potential cation channel C4), mouse; experiment: TRPC4 cation channel opening, retest – cell-based, Fluo4 calcium, HEK293 TRPC4beta/mu-opioid, duplicates, 10 µM, confirmation (AID 2426;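 active = fluorescence ratio normalized to control raised more than 50% in primary screen plus both repeat runs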;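 for activation: percent rise of integrated ratio over buffer wells lacking compound which define 0%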); conditions: Fluo4 calcium fluorescence, at 10 µM; active compounds read high
[2] = test system: transient receptor potential cation channel C4 beta (TRPC4), mouse; experiment: TRPC4 cation channel opening, second retest – cell-based, second round, Fluo4, HEK293 TRPC4beta/mu-opioid, 1 µM, confirmation (AID 2461;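 active = primary screen active and over 50% activation in each of two duplicate runs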;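 for activation: 0% = wells without test compound as baseline of integrated fluorescence ratio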); conditions: Fluo4 calcium fluorescence, at 1 µM; active compounds read high
[3] = test system: TRPC4 (transient receptor potential cation channel C4 beta), mouse; experiment: potentiation of DAMGO EC20 TRPC4 response – cell-based, second round, Fluo-4, HEK293 TRPC4beta/mu-opioid, 1 µM, confirmation (AID 2554;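 active = primary screen hit whose fluorescence ratio, in both repeats, exceeds the weak agonist control mean by 3 SD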); conditions: DAMGO EC20, Fluo-4 calcium flux, at 1 µM; active compounds read high
[4] = test system: TRPC4 beta (transient receptor potential cation channel C4), mouse; experiment: potentiation of DAMGO EC20 TRPC4 response – cell-based, Fluo-4, HEK293 TRPC4beta/mu-opioid, confirmation (AID 2555;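 active = primary screen hit whose calcium fluorescence ratio, in both repeats, exceeds the weak agonist control mean by 3 SD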); conditions: DAMGO EC20, Fluo-4 calcium flux, at 10 µM; active compounds read high
[5] = target: Short transient receptor potential channel 4 (Mus musculus) (UniProt Q9QUQ5); experiment: blockers of DAMGO-evoked TRPC4 calcium flux – cell-based, Fluo4, HEK293 TRPC4beta/mu-opioid, confirmation (AID 2636;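 active = calcium signal cut by more than 3 SD below the full-agonist control yet still positive, in both repeats and the earlier primary screen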); conditions: at 10 µM; active compounds read high
Chain of Short transient receptor potential channel 4 (Mus musculus) (Q9QUQ5 whole entry, looked up): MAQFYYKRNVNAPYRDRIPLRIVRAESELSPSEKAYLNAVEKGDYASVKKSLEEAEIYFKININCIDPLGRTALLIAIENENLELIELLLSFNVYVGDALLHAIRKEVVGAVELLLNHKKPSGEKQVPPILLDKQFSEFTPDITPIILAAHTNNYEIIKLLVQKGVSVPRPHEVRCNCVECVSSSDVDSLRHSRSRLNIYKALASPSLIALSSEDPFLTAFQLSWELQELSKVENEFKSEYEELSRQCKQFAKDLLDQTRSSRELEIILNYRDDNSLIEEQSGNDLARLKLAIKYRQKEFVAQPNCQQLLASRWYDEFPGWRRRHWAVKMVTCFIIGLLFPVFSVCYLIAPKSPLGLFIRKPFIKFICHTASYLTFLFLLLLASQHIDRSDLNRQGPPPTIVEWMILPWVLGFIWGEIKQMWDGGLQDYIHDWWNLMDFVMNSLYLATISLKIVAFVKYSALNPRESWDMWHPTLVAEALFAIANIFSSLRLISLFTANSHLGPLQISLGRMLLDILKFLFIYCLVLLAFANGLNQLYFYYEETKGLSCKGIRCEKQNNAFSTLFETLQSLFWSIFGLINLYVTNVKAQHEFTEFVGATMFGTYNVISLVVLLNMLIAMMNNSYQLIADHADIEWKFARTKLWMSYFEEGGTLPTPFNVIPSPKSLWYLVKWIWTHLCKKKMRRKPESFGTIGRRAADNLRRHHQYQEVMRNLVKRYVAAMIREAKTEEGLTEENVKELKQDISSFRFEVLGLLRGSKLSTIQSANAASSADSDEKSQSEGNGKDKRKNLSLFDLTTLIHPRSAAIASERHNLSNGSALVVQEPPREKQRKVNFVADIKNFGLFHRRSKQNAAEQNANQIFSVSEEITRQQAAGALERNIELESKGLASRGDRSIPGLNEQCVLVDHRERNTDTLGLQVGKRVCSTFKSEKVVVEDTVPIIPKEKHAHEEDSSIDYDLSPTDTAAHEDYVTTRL

[6] = target: Short transient receptor potential channel 4 (Mus musculus) (UniProt Q9QUQ5); experiment: blockers of DAMGO-evoked TRPC4 calcium flux – cell-based, second round, Fluo4, HEK293 TRPC4beta/mu-opioid, 1 µM, confirmation (AID 2637;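 active = calcium signal ratio cut to more than 3 SD under the fully stimulated control mean yet still positive, in both repeats and the primary screen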); conditions: at 1 µM; active compounds read high
[7] = target: Short transient receptor potential channel 4 (Mus musculus) (UniProt Q9QUQ5); experiment: potentiation of DAMGO-evoked TRPC4 calcium signal – cell-based, HEK293 TRPC4/mu-opioid, Fluo-4 calcium, EC20 DAMGO, dose response (AID 434941;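 active = earlier screen potentiator hit that boosts the TRPC4 ion channel at some dose, with a dose response; inactive = no potentiation, no dose response, or not a prior hit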;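 note: calcium entry triggered by an EC20 dose of DAMGO at the co-expressed mu-opioid receptor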)
[8] = target: Short transient receptor potential channel 4 (Mus musculus) (UniProt Q9QUQ5); experiment: block of DAMGO-driven TRPC4 calcium entry – cell-based, HEK293 TRPC4/mu-opioid, Fluo-4 calcium, dose response (AID 434942;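 active = primary screen inhibitor hit that blocks the TRPC4 channel at some tested dose, yielding a dose curve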)
[9] = target: Short transient receptor potential channel 6 (Mus musculus) (UniProt Q61143); experiment: TRPC6 blockade by TRPC4 inhibitor hits – cell-based, HEK293, membrane potential dye, duplicate, selectivity assay for TRPC4 inhibitor project, confirmation (AID 434948;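 active = active in primary screen and both duplicates, each dropping signal beyond three positive-control SD with fluorescence still positive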); conditions: HEK293 TRPC6, membrane potential dye fluorescence, at 10 µM; inhibition: active compounds read high, stimulated with maximal-effect acetylcholine unless noted; outcome: stimulated with maximal-effect acetylcholine unless noted
Chain of Short transient receptor potential channel 6 (Mus musculus) (Q61143 whole entry, looked up): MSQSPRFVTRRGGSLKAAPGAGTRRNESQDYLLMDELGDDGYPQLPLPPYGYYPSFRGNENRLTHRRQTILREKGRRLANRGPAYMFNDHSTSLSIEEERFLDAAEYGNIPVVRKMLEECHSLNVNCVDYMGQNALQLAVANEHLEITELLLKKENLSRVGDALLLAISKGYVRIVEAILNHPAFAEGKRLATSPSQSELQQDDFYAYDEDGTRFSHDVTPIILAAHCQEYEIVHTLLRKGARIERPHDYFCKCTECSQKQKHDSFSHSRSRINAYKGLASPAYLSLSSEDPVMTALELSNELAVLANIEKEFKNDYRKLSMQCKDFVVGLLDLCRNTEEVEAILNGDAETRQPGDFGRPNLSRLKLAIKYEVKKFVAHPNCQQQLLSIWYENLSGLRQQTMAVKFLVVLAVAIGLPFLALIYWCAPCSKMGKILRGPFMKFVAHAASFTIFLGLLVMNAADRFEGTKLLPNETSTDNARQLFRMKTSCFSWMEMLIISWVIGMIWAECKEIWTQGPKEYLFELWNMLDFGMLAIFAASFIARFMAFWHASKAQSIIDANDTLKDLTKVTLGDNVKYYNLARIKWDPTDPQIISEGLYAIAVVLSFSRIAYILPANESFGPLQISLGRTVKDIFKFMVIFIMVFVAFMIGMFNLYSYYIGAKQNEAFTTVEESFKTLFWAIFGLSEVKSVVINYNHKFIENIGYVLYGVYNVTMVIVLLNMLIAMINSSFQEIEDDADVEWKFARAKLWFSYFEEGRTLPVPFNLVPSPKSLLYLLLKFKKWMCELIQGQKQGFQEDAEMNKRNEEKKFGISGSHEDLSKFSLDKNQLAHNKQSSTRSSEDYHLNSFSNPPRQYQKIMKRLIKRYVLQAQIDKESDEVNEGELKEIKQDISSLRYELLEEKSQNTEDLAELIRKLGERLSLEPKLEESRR

[10] = target: Short transient receptor potential channel 6 (Mus musculus) (UniProt Q61143); experiment: TRPC6 opening by TRPC4 activator hits – cell-based, HEK293, membrane potential dye, duplicate, selectivity assay for TRPC4 activator project, confirmation (AID 434950;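 active = membrane potential signal rise above negative control mean plus 3 SD in both duplicates, also active in the earlier TRPC4 screen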;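 for activation: 0% = buffer only wells and 100% = acetylcholine maximal-effect wells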); conditions: HEK293 TRPC6, membrane potential fluorescence, at 10 µM; activation: active compounds read high; outcome: activation
[11] = target: Short transient receptor potential channel 6 (Mus musculus) (UniProt Q61143); experiment: positive modulators of mouse TRPC6 channel – HEK293 cells, membrane potential dye, duplicate, selectivity assay for TRPC4 potentiator project, confirmation (AID 434952;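 active = compound raising the membrane signal above positive-control mean plus 3 SD in both repeats, and a primary screen hit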); conditions: HEK293 TRPC6, membrane potential dye fluorescence, at 10 µM; maximal acetylcholine added after compound unless noted
[12] = target: Short transient receptor potential channel 4 (Mus musculus) (UniProt Q9QUQ5); experiment: calcium flux activators in TRPC4/5HT1a cells, counter-screen for TRPC4 activator project, cell-based, second counter screen, HEK293 TRPC4/5HT1a, Fluo-4 (AID 434977;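 active = calcium signal rise above buffer-control mean plus 5 SD in both duplicates, and also a hit in the primary screen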;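 for activation: plate controls were assay buffer for no effect and maximal serotonin response for full effect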); conditions: Fluo-4 calcium flux, at 10 µM; active compounds read high
[13] = serotonin-gated TRPC4 signal block – cell-based, second counter screen, HEK293 TRPC4/5HT1a, Fluo-4, counter-screen for TRPC4 inhibitor project, confirmation (AID 434978;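 active = primary screen active whose calcium signal fell more than 3 SD beyond the full-serotonin control mean in both duplicate plates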;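 note: serotonin given first at submaximal then at maximal dose after compound preincubation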); conditions: Fluo-4 calcium flux, at 10 µM; inhibition: active compounds read high, serotonin added to trigger calcium flux unless noted; outcome: serotonin added to trigger calcium flux unless noted
[14] = test system: TRPC4 (mouse), co-expressed with 5HT1a in HEK293; experiment: enhancement of serotonin-evoked TRPC4 response – cell-based, second counter screen, HEK293 TRPC4/5HT1a, Fluo-4, counter-screen for TRPC4 potentiator project, confirmation (AID 434979); conditions: Fluo-4 calcium flux, at 10 µM; outcome: serotonin added at its EC20 dose unless noted; potentiation: active compounds read high, serotonin added at its EC20 dose unless noted
[15] = nonspecific calcium rise without TRPC4 – cell-based, HEK293 mu-opioid receptor line, counter-screen for TRPC4 activator project, confirmation (AID 449723;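 active = hit in primary screen, with calcium signal over 5 SD above buffer well mean in both duplicates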;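 note: counter screen cells carry the mu-opioid receptor alone and lack TRPC4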); conditions: HEK293 mu-opioid cells, Fluo-4 calcium fluorescence, at 10 µM; active compounds read high
[16] = nonspecific potentiation of DAMGO calcium response – cell-based, HEK293 mu-opioid receptor line, counter-screen for TRPC4 allosteric potentiator project, confirmation (AID 449724;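 active = calcium signal rise more than 3 SD above the low-dose agonist control mean, in both duplicate plates and the primary screen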); conditions: HEK293 mu-opioid receptor cells, Fluo-4 calcium flux, at 10 µM; compound added before EC20 DAMGO stimulus unless noted

O=[N+]([O-])c1ccc(N2CCNCC2)c(Cl)c1
inactive: outcome [1] | outcome [2] | outcome [5] | outcome [6] | outcome [7] | outcome [8] | outcome [9] | outcome [10] | outcome [11] | outcome [13] | outcome [14] | outcome [15] | outcome [16]
active: potentiation [3] 26% | potentiation [4] 28% | activation [12] 5.58%

COc1ccc2c(c1O)C13CCN(C)C(C2)C1CCC(=O)C3 (centres undefined)
active: activation [1] 82% | activation [2] 96% | activation [10] 27.5%
inactive: outcome [3] | outcome [4] | outcome [5] | outcome [6] | outcome [7] | outcome [8] | outcome [9] inactive [setting not given] | outcome [11] inactive [setting not given] | outcome [12] | outcome [13] inactive [setting not given] | outcome [14] inactive [setting not given] | outcome [15] | outcome [16] inactive [setting not given]

COc1ccc(C(CNC(=O)c2ccc3c(c2)CCC3)N(C)C)cc1 (centres undefined)
inactive: outcome [3] | outcome [4] | outcome [5] | outcome [6] | outcome [7] | outcome [8] | outcome [9] | outcome [11] | outcome [12] | outcome [13] | outcome [14] | outcome [16]
active: activation [1] 237% | activation [2] 142% | activation [10] 76.5% | activation [15] 12.1%

Cn1c(N2CCNCC2)nc2ccccc21
active: activation [1] 117% | activation [2] 92% | activation [10] 31.5% | activation [12] 34.7%
inactive: outcome [3] | outcome [4] | outcome [5] | outcome [6] | outcome [7] | outcome [8] | outcome [9] | outcome [11] | outcome [13] | outcome [14] | outcome [15] | outcome [16]

COc1ccc(CCNCc2ccc(SC)cc2)cc1
inactive: outcome [2] | outcome [3] | outcome [4] | outcome [5] | outcome [6] | outcome [7] | outcome [8] | outcome [9] inactive [setting not given] | outcome [11] inactive [setting not given] | outcome [13] inactive [setting not given] | outcome [14] inactive [setting not given] | outcome [15] | outcome [16] inactive [setting not given]
active: activation [1] 122% | activation [10] 65.5% | activation [12] 21.7%

CC1CN(c2ccc([N+](=O)[O-])c3cccnc23)CC(C)N1 (centres undefined)
inactive: outcome [3] | outcome [4] | outcome [5] | outcome [6] | outcome [7] | outcome [8] | outcome [9] | outcome [10] | outcome [11] | outcome [13] | outcome [14] | outcome [15] | outcome [16]
active: activation [1] 108% | activation [2] 81% | activation [12] 35.7%

Cc1cc(-c2ccccc2)cc(C)[n+]1Cc1ccccc1
active: activation [1] 142%
inactive: outcome [2] | outcome [3] | outcome [4] | outcome [5] | outcome [6] | outcome [7] | outcome [8] | outcome [9] | outcome [10] | outcome [11] | outcome [12] | outcome [13] | outcome [14] | outcome [15] | outcome [16]

CNCCc1nc(N)n[nH]1
inactive: outcome [3] | outcome [4] | outcome [5] | outcome [6] | outcome [7] | outcome [8] | outcome [9] | outcome [10] | outcome [11] | outcome [13] | outcome [14] | outcome [15] | outcome [16]
active: activation [1] 160% | activation [2] 172% | activation [12] 146%

O=C(c1ccc2c3c(cccc13)CC2)C1CCCN(CC2CC2)C1 (centres undefined)
inactive: outcome [3] | outcome [4] | outcome [5] | outcome [6] | outcome [7] | outcome [8] | outcome [9] | outcome [11] | outcome [13] | outcome [14] | outcome [15] | outcome [16]
active: activation [1] 164% | activation [2] 79% | activation [10] 75.5% | activation [12] 61.9%

CCOC(=O)C1(CCc2ccccc2)CCN(Cc2csc(C(C)=O)c2)CC1
active: activation [10] 57.5%
inactive: outcome [1] | outcome [2] | outcome [3] | outcome [4] | outcome [5] | outcome [6] | outcome [7] | outcome [8] | outcome [9] | outcome [11] | outcome [12] | outcome [13] | outcome [14] | outcome [15] | outcome [16]

COc1ccc(CNCCc2c[nH]c3ccccc23)cc1OC
inactive: outcome [2] | outcome [3] | outcome [4] | outcome [5] | outcome [6] | outcome [7] | outcome [8] | outcome [9] | outcome [11] | outcome [12] | outcome [13] | outcome [14] | outcome [15] | outcome [16]
active: activation [1] 110% | activation [10] 28%

C[C@H]1OC[C@@H](C[N+](C)(C)C)O1
active: activation [1] 152% | activation [2] 99% | activation [10] 96% | activation [12] 85% | activation [15] 87.7%
inactive: outcome [3] | outcome [4] | outcome [5] | outcome [6] | outcome [7] | outcome [8] | outcome [9] | outcome [11] | outcome [13] | outcome [14] | outcome [16]

Cc1ccccc1C(O)(Cc1ccccc1)C1CN2CCC1CC2 (centres undefined)
inactive: outcome [2] | outcome [3] | outcome [4] | outcome [5] | outcome [6] | outcome [7] | outcome [8] | outcome [9] | outcome [11] | outcome [12] | outcome [13] | outcome [14] | outcome [15] | outcome [16]
active: activation [1] 109% | activation [10] 51%

Cc1ccc(C)c(NC(=S)NCCc2cnc[nH]2)c1
active: activation [1] 137% | activation [12] 69.3%
inactive: outcome [2] | outcome [3] | outcome [4] | outcome [5] | outcome [6] | outcome [7] | outcome [8] | outcome [9] | outcome [10] | outcome [11] | outcome [13] | outcome [14] | outcome [15] | outcome [16]
